The results in this text go back to PubChem BioAssay (Tox21).

Results filed as inconclusive are left out. Values without a mark were called inactive. Activity calls are given as the source filed them. The call rests on the fitted dose curve; in most records, active means well fitted cell-killing curve with a large enough effect in the repeat runs; inconclusive means weak or mixed curves, or effect the other way; inactive means flat fitted curve, though single readings scatter.
On the % scale 0 is the no-effect control and ±100 the full control effect; potency means the concentration at half of the fitted maximal effect.

The nature of the test: qHTS assay to identify small molecule antagonists of the estrogen receptor alpha (ER-alpha) signaling pathway using the BG1 cell line in the presence of 0.1 nM 17-beta-estradiol - cell viability counter screen (AID 1259241). Further: nearly all actives have a fitted effect of over 40% in size. Particulars: VM7Luc4E2 (BG1) viability, CellTiter-Fluor protease, 22 h, 0.1 nM estradiol agonist added; series mostly up to 92.4 µM; activity change, negative = cytotoxicity: at the top concentration. The text has this:
National Center for Advancing Translational Sciences [NCATS]
NIH Chemical Genomics Center [NCGC]
U.S. Environmental Protection Agency [EPA]
National Institutes of Environmental Health Sciences [NIEHS]
National Toxicology Program [NTP]
U.S. Food and Drug Administration [FDA]
Estrogen receptor (ER), a member of the nuclear hormone receptor plays an important role in development, metabolic homeostasis and reproduction. Two subtypes of ER, ER-alpha and ER-beta, have similar expression patterns with some uniqueness in both types. Endocrine disrupting chemicals (EDCs) and their interactions with steroid hormone receptors like ER causes disruption of normal endocrine function. Therefore, it is important to understand the effect of environmental chemicals in ER signaling pathway. For identifying ER antagonists, VM7Luc4E2 cell line was used to screen against Tox21 compound libraries.
VM7Luc4E2 cell line (provided by Denison MS, University of California) endogenously express full-length ER-alpha and is stably transfected with a plasmid containing four estrogen responsive elements (ERE) upstream of a luciferase reporter gene. The current screening for identification of ER-alpha inhibitors against Tox21 compound libraries used lower concentration (0.1 nM) of 17beta-Estradiol as a stimulator. The cytotoxicity of the Tox21 compound libraries against VM7Luc4E2 cell line was tested by measuring live-cell protease activity using CellTiter-Fluor assay in the same wells.
Tox21 Assay Protocol Summary:
VM7Luc4E2 cells were cultured in phenol red free assay medium containing 10% charcoal stripped FBS for 5 days prior to the assay. The cells were dispensed at 4,000 cells/well in 4 uL of assay medium into white wall/solid-bottom 1536-well plates (Corning Life Sciences, Corning, NY) using a Multidrop Combi (ThermoFisher Scientific, Waltham, MA) dispenser. After the assay plates were incubated at 37C and 5% CO2 for 24 hr, 23 nL of compounds dissolved in DMSO, positive controls or DMSO only was transferred to the assay plates by a Pintool station (Kalypsys, San Diego, CA). The transfer of compounds was followed by the addition of 1 uL of 0.1 nM (final concentration) agonist (17beta-Estradiol)/assay medium using a Flying Reagent Dispenser (FRD, Aurora Discovery, San Diego, CA). The plates were incubated at 37C and 5% CO2 for 22 hr. For cytotoxicity assay, 1 uL of CellTiter-Fluor reagent (Promega Corporation, Madison, WI) was added to each well using the FRD and after 30 min incubation at 37C and 5% CO2, The fluorescence intensity was measured using ViewLux plate reader (PerkinElmer, Shelton, CT).
A general note: Quantitative high-throughput screening tests each substance at several concentrations.
Turning to `CCN1CC(CCN2CCOCC2)C(c2ccccc2)(c2ccccc2)C1=O` (stereo not given), the “activity change, negative = cytotoxicity” value is -6.11% [at 42.5 µM].

`CC(=O)Oc1cc(C(C)C)c(OCCN(C)C)cc1C`: the “activity change, negative = cytotoxicity” value is -0.0836% [at 42.5 µM].

For `CC(C)NC[C@@H](O)COc1cccc2ccccc12`, the “activity change, negative = cytotoxicity” value is 0.471% [at 42.5 µM]. For `COC(=O)c1ccc2cc(C(=O)OC)ccc2c1`, the activity change, negative = cytotoxicity is -8.86% [at 19 µM]. Turning to `NNS(=O)(=O)c1ccc(Oc2ccc(S(=O)(=O)NN)cc2)cc1`, the “activity change, negative = cytotoxicity” value is -1.43%. Turning to `CCCCCCn1c(=O)c2c(ncn2C)n(C)c1=O`, the “activity change, negative = cytotoxicity” value is 6.29% [at 42.5 µM]. `O=C1N(c2ccccc2)c2ccccc2C1(Cc1ccncc1)Cc1ccncc1`: the “activity change, negative = cytotoxicity” value was 12.1% [at 42.5 µM]. Turning to `CC(C)(C)c1ccc(OC(=O)c2ccccc2O)cc1`, the “activity change, negative = cytotoxicity” value was -1.69%. In the case of `NCCC(O)(P(=O)(O)O)P(=O)(O)O`, the “activity change, negative = cytotoxicity” value is -1.73% [at 42.5 µM].

Take `Cc1cc2c(s1)Nc1ccccc1N=C2N1CCN(C)CC1`: the Potency was 13.3 µM (active). Turning to `CCCCC1CCC(=O)O1` (stereo not given), the “activity change, negative = cytotoxicity” value is -1.58%. On to `O=C(CCCl)NCc1ccccc1`, for which the “activity change, negative = cytotoxicity” value was -1.77% [at 42.5 µM]. The same measure, in the same setting: the value for `CCCCCCCOC(=O)CCC` was -3.62%; that for `CC(C)C1=CC2=CC[C@@H]3[C@](C)(CCC[C@@]3(C)C(=O)O)[C@H]2CC1` was -8.22%; that for `CN1CCN(C2=Nc3ccccc3Oc3ccc(Cl)cc32)CC1` was -12.2% [at 42.5 µM].

As to `CCCCCCOc1ccc(N)cc1`, the “activity change, negative = cytotoxicity” value is -2.35%. `Cc1nc(N)nc(N)c1-c1ccc(Cl)c(Cl)c1`: the “activity change, negative = cytotoxicity” value is -14.8% [at 42.5 µM].

In the case of `O=C(C(Cl)Cl)N1CCOC12CCCCC2`, the “activity change, negative = cytotoxicity” value was 1.2%. Regarding `COc1ccc(Nc2ccc(OC)cc2)cc1`, the “activity change, negative = cytotoxicity” value is -12.6%. For the molecule `C[C@@H]1CN(c2c(F)c(F)c3c(=O)c(C(=O)O)cn(C4CC4)c3c2F)C[C@H](C)N1`, the activity change, negative = cytotoxicity is 13.3% [at 19 µM].

Regarding `O=C(Cl)c1cccc([N+](=O)[O-])c1`, the “activity change, negative = cytotoxicity” value was 11.9%. In the case of `CCCCC(CC)COC(=O)COc1cc(Cl)c(Cl)cc1Cl` (stereo not given), the “activity change, negative = cytotoxicity” value was 7.74%. For `CCOC(=O)C1CC(=O)C(=C(O)C2CC2)C(=O)C1` (stereo not given), the “activity change, negative = cytotoxicity” value is 1.14%. Take `CCN(CC)C(=O)N(CC)CC`: the “activity change, negative = cytotoxicity” value was 2.8%.

`O=C(O[C@@H](C(=O)O)[C@@H](OC(=O)c1ccccc1)C(=O)O)c1ccccc1`: the “activity change, negative = cytotoxicity” value was -0.303%. Still for that read-out and setting: as for `OCC(CBr)(CBr)CBr`, the figure is 10.2%; as for `CC(C)Nc1nc(N)nc(Cl)n1`, 8.3%. On the same count and under the same terms, as for `CN1CCC[C@@H]1Cc1c[nH]c2ccc(CCS(=O)(=O)c3ccccc3)cc12`, the figure is -10.9% [at 42.5 µM]; as for `COc1cc(C)ccc1C(C)C`, 1.28%.

On to `CCCCCCCCOC(=O)CCCCCCCCC(=O)OCCCCCCCC`, for which the “activity change, negative = cytotoxicity” value was 0.612%. In the case of `CCCNC(C)(C)COC(=O)c1ccccc1`, the “activity change, negative = cytotoxicity” value is -7.11% [at 42.5 µM]. As to `CCCCNc1cc(C(=O)O)cc(S(N)(=O)=O)c1Oc1ccccc1`, the “activity change, negative = cytotoxicity” value was 1.23% [at 42.5 µM].

For the molecule `CCOc1ccc(NC(N)=O)cc1`, the “activity change, negative = cytotoxicity” value is 7.29%.

`CCN(CC)CCOc1ccc(Cc2ccccc2)cc1`: the “activity change, negative = cytotoxicity” value is -13.8% [at 42.5 µM]. For the molecule `CCCCNCCCC`, the “activity change, negative = cytotoxicity” value was 13.8%.

Turning to `COc1ccccc1OCC(O)COC(N)=O` (stereo not given), the “activity change, negative = cytotoxicity” value is -1.63% [at 42.5 µM]. With `CN1CCN(N)CC1`, the “activity change, negative = cytotoxicity” value was 1.97% [at 42.5 µM]. `OC[C@H]1O[C@@H](O[C@H]2[C@H](O)[C@@H](O)[C@H](O)O[C@@H]2CO)[C@H](O)[C@@H](O)[C@H]1O`: the “activity change, negative = cytotoxicity” value was 1.84%.

For `OCCN(CCO)CCN(CCO)CCO`, the “activity change, negative = cytotoxicity” value was -2.33%.

`CC1(O)CSC(C)(O)CS1` (stereo not given): the “activity change, negative = cytotoxicity” value is -11.8%.
